Assay outcomes deposited in PubChem by several laboratories.
In the library only some 9.6% were active in any assay of this set; here they are far more common.
Ins promoter up = insulin promoter activators in MIN6 cells, imaging, high-content screening, mouse beta cells; MIN6 insulin promoter-GFP reporter; stronger effect = higher value; z-score at 5 µM; AID 1625, 2009; 190,000 tested, 0.3% active;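 active = z-score above 3 at 5 µM with at least 500 cells counted in the well; inconclusive = wells under 500 cells, flagged as cytotoxic or low count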
Autophagy mod = autophagy modulators in MEF cells, primary screen, imaging, high-content, MEF GFP-LC3. calls only at 10 µM (by protocol). AID 463193, 2010. MEF GFP-LC3 puncta imaging; test concentration mostly 10 µM. 190,000 tested, 0.98% active;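 active = percentage of spot-positive cells more than 3 SD above its plate mean, without a fluorescence outlier flag or 80% toxicity; inconclusive = no clear call, values can overlap the other calls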;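 also: spot-positive cell cutoff set from DMSO-treated cells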
HCT116 PTEN-null = growth suppression of PTEN-null HCT116, primary screen, cell-based, CellTiter-Glo; HCT116 PTEN-null viability, 60 h; stronger effect = lower value; viability, % at 10 µM; 140,000 tested, 1.2% active;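 active = viability at or below a set limit, 4 SD under the median of all tested compounds, cut at about 3.7% in these data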;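 also: PTEN knockout HCT116 line with beta catenin targeted HCT116 as companion control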
HCT116 bCat-KO = primary screen for growth suppressors in beta-catenin knockout HCT116 cells (colon tumor, human); viability, % at 10 µM; HCT116 beta-catenin knockout viability, CellTiter-Glo, 60 h; stronger effect = lower value; 140,000 tested, 1.5% active;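 active = viability at or under a set limit, the compound median less 4 SD, cut at about 6% in these data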;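 also: 0% = Hyamine 1622 control at 20 µM and 100% = untreated cell control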
Insulin prom inh = inhibitors of insulin promoter-driven GFP, primary screen, imaging, TRM-6 cells (human fetal islet line), eGFP reporter, cell count; reporter expression induced with tamoxifen; inhibition, % at 2 µM; 130,000 tested, 0.9% active;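 active = inhibition above the mean plus 3 SD, with well images judged a real hit on visual review, cut at about 60% in these data, passing the limit was not always enough; inconclusive = inhibition over the cutoff but images rejected on review; inactive = inhibition not above the cutoff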
Lmaj promast = Leishmania major promastigote growth inhibition, primary screen; 200,000 tested, 9% active; inhibition, % at 10 µM; Leishmania major promastigotes, resazurin fluorescence viability; AID 1063, 2008; in the data active = inhibition above about 50%;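 also: promastigotes grown with compound for 44 hours at 28 °C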
Numbers without * were called inactive; i = inactive; ? = inconclusive; / = no result shown; + = active, no number.

SMILES	Ins promoter up	Autophagy mod	HCT116 PTEN-null	HCT116 bCat-KO	Insulin prom inh	Lmaj promast
CCN(CC)S(=O)(=O)c1ccc(C2=NOC3(C2)N(C)c2ccccc2C3(C)C)cc1 (centres undefined)	0.13	i	80.6	78.7	-45.1	83.5*
CC1CCN(CCOCCOc2ccccc2Br)CC1	0.54	i	/	/	/	82.2*
O=C(NCC1(c2ccccc2)CCCC1)c1ccccc1Br	-0.3	i	89.8	85.5	-42.9	55.0*
Cc1ccc(C)c(OCC(=O)N2CCOCC2)c1	0.47	i	97.6	91.0	88.6*	-1.2
CCOc1ccccc1-n1c(SCC(=O)Nc2nccs2)nnc1-c1ccoc1C	-0.88	i	72.3	68.7	/	73.0*
O=c1c2ccccc2c(-c2ccccc2)nn1-c1ccccc1	0.17	/	/	/	/	/
CSc1nc(N2CCOCC2)c2ccccc2n1	-1.23	i	91.8	86.4	-12.0	50.6*
CN(C(=O)c1ccco1)c1nc(CC(=O)Nc2ccccc2)cs1	/	i	84.6	85.7	44.2	11.4
CCOC(=O)c1nc(Nc2ccc(N3CCC(C)CC3)cc2)c2ccccc2n1	-0.81	i	/	/	/	52.9*
CCN(CC)CCN(C)Cc1ccc(Br)cc1	/	i	102.0	90.3	/	89.3*
Cc1ccc2c(Cl)c(C)c(N3CCCC3)nc2n1	-0.2	i	89.3	89.5	76.7*	7.1
CCOc1ccc2nc(C)cc(Nc3cccc([N+](=O)[O-])c3)c2c1	-3.35	+	1.5*	1.5*	28.6	100.4*
Cc1ccc(C)c2sc(NC(=O)c3ccc(N4C(=O)CCC4=O)cc3)nc12	0.03	i	90.8	95.8	25.0	-3.5
COc1cc2c(cc1OC)CN(c1ccc(-c3ccccc3OC)nn1)CC2	-0.84	i	6.8	2.7*	/	100.1*
O=C(CC12CC3CC(CC(C3)C1)C2)N/N=C/c1ccc([N+](=O)[O-])o1	-0.17	i	111.1	103.4	/	98.6*
Oc1[nH]c2ccccc2c1OCc1ccncc1	/	/	103.8	98.8	/	-4.1
CCC(=O)c1ccccc1OCCN1CCN(CC)CC1	-0.33	i	/	/	/	8.3
COc1ccc(OC)c2c1sc(=NC(=O)c1cccc(N3C(=O)CCC3=O)c1)n2C	-0.25	+	100.8	81.6	/	-2.6
COc1cccc(C2=CC(c3ccc(OC)c(OC)c3OC)n3nnnc3N2)c1 (centres undefined)	2.37	i	16.9	16.2	-7.4	78.5*
O=[N+]([O-])c1cc(Cl)ccc1-c1nc(-c2ccncc2)no1	0.13	i	/	/	/	8.7
N#C/C(=C\C=C\c1ccccc1)c1nc(-c2ccc3c(c2)OCO3)cs1	0.42	+	108.1	90.8	-17.6	-6.2
N#CC1=C(N)N2C(=C(C#N)C1c1cccc(Br)c1)Nc1ccccc12 (centres undefined)	-0.38	i	2.0*	3.2*	/	7.0
Cc1cccc2cc(CN(Cc3ccco3)S(=O)(=O)c3ccc4c(c3)OCCO4)c(=O)[nH]c12	-0.03	+	67.8	75.8	/	14.9
Cc1cnc(C(=O)OCC(=O)N2c3ccccc3CC2C)cn1 (centres undefined)	-0.44	i	/	/	/	-5.8
O=C(CC1C(=O)NCCN1CC1CCCCC1)NCc1ccc(F)cc1F (centres undefined)	-0.02	i	/	/	/	-4.1
SMILES	Ins promoter up	Autophagy mod	HCT116 PTEN-null	HCT116 bCat-KO	Insulin prom inh	Lmaj promast
Cc1ccc(C)c(-n2c3nc(=O)[nH]c(=O)c-3cc3cc([N+](=O)[O-])ccc32)c1	/	i	23.6	19.1	3.5	97.2*
COc1ccc(COc2cc(-c3cccc(OC)c3)nc3ccc(NC(=O)c4cccnc4)cc23)cc1	/	+	32.8	33.9	15.0	99.9*
O=C(CSc1nc2ccc(NC(=O)CSc3nnnn3-c3ccccc3)cc2s1)Nc1ccccc1	/	i	63.5	55.6	33.3	-4.3
CC1CCCN(c2ccc(C(=O)NCc3cccs3)cn2)C1 (centres undefined)	/	i	96.0	96.3	27.6	-1.2
CN(c1cccc(NC(=O)CSc2ccc(Cl)cc2)c1)S(C)(=O)=O	0.04	i	90.2	92.5	-10.7	74.2*
Cc1cc(C)c(C)c(C(=O)COC(=O)CNC(=O)CN2C(=O)c3ccccc3C2=O)c1C	0.62	i	107.9	93.8	36.7	-7.0
CC(C)[C@H](NC(=O)c1ccccc1)C(=O)OCC(=O)NCCc1ccc(F)cc1	/	i	97.0	92.3	-77.4	0.6
CC(C)[C@H](NS(=O)(=O)c1ccccc1)C(=O)OCC(=O)N1N=C(c2ccc(Cl)cc2)CC1c1ccco1 (some centres undefined)	/	i	37.8	52.5	18.8	12.5
O=C1/C(=C/c2c[nH]c3ccccc23)CCC/C1=C\c1c[nH]c2ccccc12	4.59*	i	9.2	24.4	/	84.1*
CCC(C)NCCOc1cccc(Br)c1 (centres undefined)	0.03	i	85.3	90.7	-23.1	13.5
O=C(Nc1nccs1)NC1CCCCC1	0.18	i	78.0	84.4	7.1	0.6
Cc1ccc(S(=O)(=O)NCCC(=O)Nc2nnc(C)s2)cc1	0.32	i	95.9	87.0	-42.9	-6.1
Cc1ccc2nc(NC(=O)CN(C)S(=O)(=O)c3ccc(Br)s3)sc2c1	/	i	21.5	21.8	65.5*	98.5*
Cc1cc(C)nc(SCc2nnc(SCC(=O)Nc3nc(-c4ccccc4)cs3)n2-c2ccccc2)n1	1.62	i	87.5	90.0	-14.3	31.9
CCc1ccc(C2=NN(S(C)(=O)=O)C(c3cccs3)C2)cc1 (centres undefined)	/	i	82.5	65.6	-441.7	67.3*
CC(Nc1cc(N2CCNCC2)ccc1[N+](=O)[O-])c1ccccc1 (centres undefined)	-0.26	i	33.4	48.9	-16.1	99.6*
CCN(c1ccccc1)S(=O)(=O)c1ccc(Cl)c(C(=O)OCC(=O)c2[nH]c(C)c(C(C)=O)c2C)c1	-0.14	i	98.1	93.3	0.0	53.1*
Cc1cc2ccccc2n2c(SCC(=O)Nc3ccc(S(=O)(=O)N4CCCCC4)cc3)nnc12	/	i	67.9	79.4	-30.8	4.5
CC1CN(C(=O)c2ccccc2Nc2ccc(SC(F)F)cc2)CC(C)O1 (centres undefined)	-0.44	i	/	/	-25.0	-0.1
COc1ccc(Cc2nc(-c3ccc(NC(=O)c4cccnc4)cc3)no2)cc1	-4.08	i	97.9	94.9	-114.8	-5.9
Clc1ccc(Nc2ccc(NCc3ccccc3)nn2)cc1	-0.34	i	90.3	82.3	2.8	91.1*
CCCCCCCC[n+]1c(C)n(-c2ccccc2)c2ccc(NC(C)=O)cc21	-4.48	i	/	/	/	98.6*
O=C(NC1CC1)C1=NOC(CNc2ncc(C(F)(F)F)cc2Cl)C1 (centres undefined)	/	i	84.4	93.5	43.8	-3.1
O=C(Nc1ncccn1)c1ccc([N+](=O)[O-])o1	-0.29	i	/	/	/	-1.6
CCOc1ccccc1-n1c(SCC(=O)N2CCCc3ccccc32)nnc1-c1cccnc1	-0.47	i	74.6	77.0	3.3	53.2*
CC(NC(=O)CNC(=S)N(Cc1ccccc1)Cc1cccnc1)c1ccccc1 (centres undefined)	-0.53	i	/	/	-16.7	65.1*
